TDP1 inh: inhibitors of human tyrosyl-DNA phosphodiesterase TDP1; Q9NUW8; AID 485290; 0.28% of 350,000 active; Potency, µM (top dose mostly 130 µM), usual class: inhibitors; recombinant TDP1, AlphaScreen DNA substrate cleavage; further: nearly all actives have a fitted effect of over 40% in size
Target sequence (Q9NUW8 whole entry, looked up): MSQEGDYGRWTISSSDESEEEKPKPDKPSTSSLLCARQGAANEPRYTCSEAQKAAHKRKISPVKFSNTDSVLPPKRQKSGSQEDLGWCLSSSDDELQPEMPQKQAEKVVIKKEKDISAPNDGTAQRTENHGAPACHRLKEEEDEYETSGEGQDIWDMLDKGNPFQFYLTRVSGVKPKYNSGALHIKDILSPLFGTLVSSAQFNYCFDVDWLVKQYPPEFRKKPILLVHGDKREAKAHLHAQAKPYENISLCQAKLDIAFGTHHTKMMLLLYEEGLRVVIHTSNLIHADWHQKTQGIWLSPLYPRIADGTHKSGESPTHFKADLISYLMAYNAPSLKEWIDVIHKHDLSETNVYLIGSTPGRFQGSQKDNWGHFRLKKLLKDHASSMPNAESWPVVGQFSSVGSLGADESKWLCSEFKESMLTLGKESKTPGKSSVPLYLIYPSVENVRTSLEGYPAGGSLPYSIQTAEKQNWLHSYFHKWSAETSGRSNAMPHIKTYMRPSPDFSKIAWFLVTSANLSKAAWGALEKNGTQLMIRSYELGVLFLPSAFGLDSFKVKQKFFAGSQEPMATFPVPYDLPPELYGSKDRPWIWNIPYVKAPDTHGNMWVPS
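Steps: enzyme plus compound, 15 min RT; add biotin/phosphotyrosine-FITC oligonucleotide (15 nM final), react 5 min; add donor/acceptor beads (10 ug/ml final), 10 min; read AlphaScreen. Tdp1 at 1 nM final.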
RORg inh: ROR gamma (mouse) transcription inhibition. AID 2551. P51450. 5.4% of 310,000 active. Potency, µM (highest dose often 53.6 µM), most hits filed as inhibitors. Drosophila S2 Gal4-RORgamma UAS-luciferase reporter, 20 h; further: nearly all actives have a fitted effect of over 60% in size
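In this cell-based reporter format, copper sulfate (700 uM final) drives Gal4–ROR gamma fusion expression from a metallothionein promoter in Drosophila Schneider cells; compounds preincubated 1 hr, reporter read after 20 hr at ambient temperature.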
VP16 counter: counter-screen for ROR gamma inhibitors: Gal4-VP16 reporter. Drosophila S2 Gal4-VP16 UAS-luciferase, luminescence, 20 h. Potency, µM (top dose mostly 53.6 µM), hits mostly inhibitors. 3.5% of 310,000 active. AID 2546;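 further: Gal4-VP16 expression switched on by copper sulfate through the metallothionein promoter; nearly all actives have a fitted effect of over 50% in size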
DT40 TDP1 no CPT: qHTS for Inhibitors of human tyrosyl-DNA phosphodiesterase 1 (TDP1): qHTS in cells in absence of CPT; DT40 Tdp1-/- hTDP1 cells, no CPT, ATP luminescence, 48 h; Potency, µM (highest dose often 46.2 µM), actives largely listed as inhibitors; 15% of 420,000 active; further: nearly all actives have a fitted effect of over 55% in size
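Seeded 400 DT40-hTDP1 cells/well (vehicle DMSO, no 20 nM CPT); pinned compounds; ≥48 hr at 37 °C; CellTiter-Glo luminescence as viability measure.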
DT40 TDP1 CPT: growth inhibition of DT40 Tdp1-/-;hTDP1 cells with camptothecin (screen for TDP1 inhibitors). chicken DT40 Tdp1-/-;hTDP1 cells + 20 nM CPT, ATP luminescence, 48 h. AID 686979. Potency, µM (highest dose often 46.2 µM), actives largely listed as inhibitors. 12% of 420,000 active; further: nearly all actives have a fitted effect of over 55% in size
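Chicken DT40 Tdp1-/- cells stably complemented with human TDP1 were seeded at 400 cells/well in medium containing 20 nM camptothecin, exposed to pin-transferred compounds, and grown at 37 °C for at least 48 hr. Viability was read as ATP luminescence.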
Numbers stand for hits; - = inactive; ? = inconclusive; . = not tested or not shown; [ ] = dose if it differs, or a comment. Compounds with a hit are over-represented: about 19% of the library has one in this group of screens. The call rests on the fitted dose curve; in most records, active means well fitted curve in the direction sought with a large enough effect; inconclusive means small, poorly fitted or top-dose-only effect, or another doubt; inactive means no such curve, though single readings can be large; an effect the other way counts as inactive or inconclusive.

SMILES | TDP1 inh | RORg inh | VP16 counter | DT40 TDP1 no CPT | DT40 TDP1 CPT
O=S(=O)(NCCCN1CCOCC1)c1ccc2ccccc2c1 | - | ? | - | - | -
CN(C)C(=O)c1ccc(Nc2ncnc3sc4c(c23)CCCCC4)cc1 | - | - | - | 23µM | ?
Cc1ccc(N(Cc2ccccc2)C(=O)c2cccc(S(=O)(=O)N3CC(C)OC(C)C3)c2)cc1 (stereo not given) | -[0.505 µM] | . | . | 16µM | 21µM
CC(CCc1ccccc1)NC(=O)C1CCC1 (stereo not given) | . | . | . | - | -
CC(C)Cn1c(N)c(C(=O)COC(=O)Cc2cccc(C(F)(F)F)c2)c(=O)n(C)c1=O | . | . | . | 20.6µM | 16.4µM
COc1ccc(/C=C2/SC(=O)NC2=O)cc1 | - | - | - | - | ?
COc1ccc(OC)c(CNC(=O)CCCn2c(=O)c3cccn3c3cccnc32)c1 | - | . | . | - | -
O=C(c1cccc(F)c1)N1CCC[C@@]2(CCN(c3ncccn3)C2)C1 | . | - | - | - | -
Cc1ccc(C(=O)Oc2oc(-c3ccco3)nc2C=Nc2ccc(Cl)cc2)cc1 | - | - | - | 23µM | 18µM
COC(=O)C(C)(C)ONC(=O)Nc1ccc(Br)cc1 | - | - | - | - | 23.1µM
Cc1ccccc1C(=O)NCc1ccc2c(c1)CCN2C(=O)c1ccccc1 | - | . | . | 10µM | 13µM
O=C(Nc1ccc(Cl)c(S(=O)(=O)N2CCOCC2)c1)c1cc2ccccc2oc1=O | - | . | . | ? | ?
COc1ccc(NC(=O)COC(=O)CC2CCCC2)cc1 | - | . | . | - | -
COc1ccccc1N1CCN(c2ncnc3c2c(-c2ccccc2)cn3-c2cccc(C)c2)CC1 | - | . | . | ? | 18µM
O=C1c2ccccc2C(Nc2ccc3c(c2)OCCO3)N1Cc1ccc2c(c1)OCO2 (stereo not given) | - | - | - | ? | ?
CC(=O)c1cc(-c2ccccc2)n(CCC(=O)Nc2ccc(C)cc2C)c1C | - | . | . | - | ?
O=C1N=C(N2CCC(Cc3ccccc3)CC2)S/C1=C/c1cn[nH]c1-c1ccccc1 | - | - | - | 16µM | ?
CSc1ccc(CN(C)C(=O)c2cccc(S(=O)(=O)NCc3ccccc3)c2)cc1 | - | - | - | ? | ?
O=C(N/N=C/c1cc(Br)cc(Cl)c1O)c1ccc2c(c1)OCO2 | . | . | . | 1µM | 0.82µM
COCCCNC(=O)Cn1ncc2c(=O)oc3ccccc3c21 | - | - | - | - | -
O=C(Nc1ccc2nc3n(c(=O)c2c1)CCCC3)c1cccc([N+](=O)[O-])c1 | - | - | - | - | -
Cc1cc(=O)[nH]c2c(C)cc(S(=O)(=O)Nc3ccc(O)cc3)cc12 | - | - | - | - | -
O=C(O)c1nn(CC(=O)N2CCN(c3ccccc3)CC2)c(=O)c2ccccc12 | - | - | - | - | -
c1ccc(OCCCCn2cnc3ccccc32)cc1 | - | 12.6µM | ? | 18.4µM | ?
CCCc1ccc(C(=O)NNC(=O)c2ccc(Br)cc2)cc1 | - | - | - | - | -
SMILES | TDP1 inh | RORg inh | VP16 counter | DT40 TDP1 no CPT | DT40 TDP1 CPT
Cc1ccc(N2CCN(C3=NC(=O)C(Cc4ccccc4)S3)CC2)cc1 (stereo not given) | - | - | - | 23µM | 29µM
CC(C)(C)n1nc2c(c1NC(=O)COc1ccc3ccccc3c1)CS(=O)C2 (stereo not given) | - | ? | - | - | -
C/C(=N\NC(=O)COc1cc(C)cc(C)c1)c1ccc(N2CCOCC2)cc1 | - | - | - | ? | -
CCOC1=C2[C@@H](CN(S(=O)(=O)c3ccccc3C)[C@H]2c2ccc(Cl)cc2)[C@H]2C(=O)N(C3CCCCC3)C(=O)[C@H]2C1 | . | . | . | ? | 21µM
Cc1nn(-c2ccc(Cl)cc2)c(=O)c2ccccc12 | - | - | -[10 µM] | ? | -
CC(=O)OC(C(=O)N1CCN(c2ccc(F)cc2)CC1)c1ccccc1 (stereo not given) | - | ? | - | - | -
COc1cc(C(=O)Nc2nc(-c3cc(C)ccc3C)c(C)s2)ccc1OCC(=O)Nc1ccc(F)cc1 | - | - | - | ? | ?
N#C/C(=C/c1ccc(-c2ccc(S(=O)(=O)N3CCOCC3)cc2)o1)C(=O)NC1CC1 | . | . | . | 15µM | -
COc1ccc2ccc(OC)c(/C=N/NC(=O)c3cc4ccccc4o3)c2c1 | . | . | . | 18µM | ?
Cc1ccc(CNC(=O)CCNC(=O)c2ccc([N+](=O)[O-])cc2)cc1 | - | . | . | - | -
O=C(N/N=C/c1ccc2c(c1)OCO2)c1ccc2ccccc2n1 | - | - | - | - | -
FC(F)(F)Sc1ccc(NC(=S)NCc2ccccc2)cc1 | - | 13µM | ? | 21µM | ?
CC1CC(C)CN(C(=O)CCCn2c(=S)[nH]c3ccccc3c2=O)C1 (stereo not given) | - | 7.94µM | 12.6µM | - | -
C/C(=C\CCC1(C)C2CC3C(C2)C31C)C(=O)O (stereo not given) | . | - | - | - | -
CCOc1cc(C(=O)N/N=C/C2CC=CCC2)cc(OCC)c1OCC (stereo not given) | - | - | - | - | -
CN(Cc1ccccc1)C(=O)c1cccc(NC(=O)Cc2ccc(NC(=O)C3CCCN(C(=O)C4CC4)C3)cc2)c1 (stereo not given) | . | . | . | ? | -
Cc1ccc(Cl)cc1N1CCN(C(=S)NCc2ccco2)CC1 | - | - | - | 18µM | -
